Assay outcomes deposited in PubChem by National Center for Advancing Translational Sciences (NCATS).
Hits are enriched below; roughly 19% of the tested compounds scored in any of these assays.
IL-1B inflam inh = inhibitors of inflammasome signaling (IL-1 beta secretion); THP-1 LPS/ATP IL-1B secretion, AlphaLISA, 16 h; stronger effect = lower value; activity change, % at 57.5 µM; hit rate 4.7% among 360,000; AID 743279; in the data active means activity change below about -50%; inconclusive means mostly about -30% to -49%
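Secreted IL-1B measured by AlphaLISA bead assay after 16 h compound exposure of THP-1 cells; compounds (final up to 57.5 uM) added 1 h before LPS (250 ng/mL) and ATP (1.25 mM) stimulation; lower signal means less secretion.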
HT1080 IDH1KD tx = HT-1080 IDH1 knockdown cell toxicity (counter line); HT-1080 IDH1 knockdown viability, ATP luminescence, 48 h; Potency, µM (top dose mostly 46.1 µM), inactives show at the top dose activity, negative = toxicity, hits mostly cytotoxic; hit rate 2% among 360,000; AID 686971;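 further: potency means the concentration at half of the fitted maximal effect; 0% = DMSO wells and -100% = cell-free medium wells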
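Using the IDH1-knockdown HT-1080 line run in the same batch and compound series as the NT line, viability after 48 h at 37 °C was determined by CellTiter-Glo luminescence and expressed as % activity.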
DT40 TDP1 no CPT = qHTS for Inhibitors of human tyrosyl-DNA phosphodiesterase 1 (TDP1): qHTS in cells in absence of CPT; DT40 Tdp1-/- hTDP1 cells, no CPT, ATP luminescence, 48 h; Potency, µM (top dose mostly 46.2 µM), without a hit: top-dose activity change, negative = growth inhibition, usual class: inhibitors; hit rate 15% among 420,000; further: potency means the concentration at half of the fitted maximal effect; nearly all actives have a fitted effect of over 55% in size
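Chicken DT40 Tdp1-/- cells stably complemented with human TDP1 were seeded at 400 cells/well with DMSO in place of 20 nM camptothecin. After compound pinning, cells grew at least 48 hr at 37 °C; viability read by CellTiter-Glo luminescence.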
DT40 TDP1 CPT = DT40-hTDP1 cell growth loss with CPT. hit rate 12% among 420,000. Potency, µM (highest dose often 46.2 µM), for inactives: top-dose activity change, negative = growth inhibition, usual class: inhibitors. chicken DT40 Tdp1-/-;hTDP1 cells + 20 nM CPT, ATP luminescence, 48 h. AID 686979; further: potency means the concentration at half of the fitted maximal effect; nearly all actives have a fitted effect of over 55% in size
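Chicken DT40 Tdp1-/- cells complemented with human TDP1, 400 cells/well, exposed to compounds plus 20 nM camptothecin for at least 48 h at 37 C; viability read as ATP content by CellTiter-Glo luminescence.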
HT1080-NT tox = kills 2HG-producing HT-1080-NT fibrosarcoma cells | HT-1080-NT fibrosarcoma viability, CellTiter-Glo ATP luminescence, 48 h | Potency, µM (highest dose often 46.1 µM), for the others: top-dose activity, negative = less viability, most hits filed as cytotoxic | hit rate 1.6% among 360,000 | AID 686970;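 further: NT is the 2HG producing partner of a matched IDH1 knockdown line; potency means the concentration at half of the fitted maximal effect; 0% = DMSO-treated cells and -100% = media-only wells without cells; nearly all actives have a fitted effect of over 55% in size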
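Toxicity toward the 2HG-producing NT line was scored as %Activity, normalised to DMSO and no-cell wells, from CellTiter-Glo luminescence after 48 hours' treatment.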
* = called active by the depositor; ? = inconclusive; . = no result given; [ ] = another dose, or the depositor's remark. Unless noted, the call rests on the fitted dose curve; in most records, active means well fitted curve in the direction sought with a large enough effect; inconclusive means small, poorly fitted or top-dose-only effect, or another doubt; inactive means no such curve, though single readings can be large; an effect the other way counts as inactive or inconclusive. Unless noted, on the % scale 0 is the no-effect control and ±100 the full control effect.

SMILES | IL-1B inflam inh | HT1080 IDH1KD tx | DT40 TDP1 no CPT | DT40 TDP1 CPT | HT1080-NT tox
COCCNC(=O)c1cnn2c(C(F)F)cc(-c3ccccc3)nc12 | 2 | 0% | 21µM* | ? | -4%
COC(=O)Cn1c(C2CC(=O)N(c3c(C)cccc3C)C2)nc2ccccc21 (stereo not given) | . | . | -19% | 0% | .
O=[N+]([O-])c1cc2c(c([N+](=O)[O-])c1)Nc1ccccc1O2 | ? | -4% | 7.3µM* | 12µM* | ?
O=C(Oc1cccc(Nc2ncnc3ccccc23)c1)c1ccccc1Cl | 6 | -15% | ? | ? | -17%
CC(=O)c1ccc([N+](=O)[O-])cc1 | 8 | 9% | -2% | -6% | -7%
CCOC(=O)CN1C(=O)CSc2ccc(S(=O)(=O)N3CCOCC3)cc21 | -7 | 10% | 13% | 1% | 7%
CCCC(NC(=O)C(C)N1CCN(S(=O)(=O)c2ccccc2)CC1)c1ccccc1 (stereo not given) | 8 | 9% | ? | ? | 2%
CCOC(=O)c1cc(-c2ccccc2)sc1NC(=O)c1ccc(OC)cc1 | -14 | 11% | ? | 7.3µM* | 16%
O=C(COc1ccccc1)Nc1nnc(-c2ccc(F)cc2)o1 | 12 | -2% | -1% | -14% | -5%
CCN(CC)S(=O)(=O)c1ccc(NC(=O)c2ccc3c(=O)n4c(nc3c2)CCCCC4)cc1 | . | . | 23µM* | 23µM* | .
CCOC(=O)c1cccc(NC(=O)CCc2nc(-c3ccc(C)cc3)no2)c1 | -14 | -13% | 23µM* | ? | -1%
CCC1(O)CCCC2C3CCC4CC(=O)CCC4(C)C3C(=O)CC21C (stereo not given) | -5 | -3% | 3% | -14% | 0%
COc1ccc(C/C(N)=N/n2cnnc2)cc1 | 12 | 3%[9.24 µM] | -12% | -3% | 2%
Cc1ccc(S(=O)(=O)N2CCC(C(=O)NCCCN3CCOCC3)CC2)cc1 | 12 | 4% | 1% | 6% | 2%
O=c1cc(N2CCC3(CC2)OCCO3)[nH]c(=O)n1-c1ccc(Br)cc1 | 8 | 0% | -3% | 0% | 11%
COc1c(O)c(O)c2oc(-c3ccccc3)cc(=O)c2c1OC | -9 | -3% | ? | ? | -8%
CC1=C(C(=O)N(C)C)CC(CC(=O)NC2CCCCC2)C(=O)N1Cc1ccccc1 (stereo not given) | -7 | -4% | -4% | -3% | -5%
O=C1S/C(=C\c2ccc(N3CCOCC3)o2)C(=O)N1c1ccccc1 | -104* | ? | 8.2µM* | 1.6µM* | ?
O=c1oc(CCCO)cc2ccc(C#Cc3ccsc3)cc12 | -8 | 5% | 18µM* | ? | 2%
CSc1ccc(C(=O)C2CCCN(S(=O)(=O)N(C)C)C2)cc1 (stereo not given) | -6 | -7% | ? | 7% | -6%
CN(CC(=O)Nc1ccc(Cl)c(C(F)(F)F)c1)C(=O)C1CCC1 | -6 | 3% | ? | ? | -2%
Cc1ccc2nc(-c3ccccc3)c(Cc3ccsc3)n2c1 | -13 | -6% | 16µM* | 15µM* | 1%
COc1cccc(/C=C/c2cnc3ccccc3n2)c1OC | . | . | 20µM* | ? | .
O=C1NC[C@H](Cc2ccccc2)N(CC2CCN(CCC34CC5CC(CC(C5)C3)C4)CC2)C1=O | -73* | -5% | ? | 21µM* | -6%
CCn1c(=O)c(CCC(=O)N2CCN(c3ccccn3)CC2)c(C)c2c(C)nn(-c3ccccc3)c21 | 0 | 20% | 21µM* | 16µM* | ?
SMILES | IL-1B inflam inh | HT1080 IDH1KD tx | DT40 TDP1 no CPT | DT40 TDP1 CPT | HT1080-NT tox
CC1CCN(C(=O)Cn2nnc(-c3ccc(C(C)C)cc3)n2)CC1 | 24 | -1% | ? | 16µM* | 4%
CCc1cc(C(=O)NNC(=O)CCN2CCN(c3ccccc3)CC2)sc1C | -4 | -3% | 15% | 6% | -5%
Clc1ccc(N/N=C/c2cccnc2)cc1 | -62* | ? | 16µM* | 18µM* | ?
Cc1cccc(CCNC(=O)CN(c2ccc(C(C)C)cc2)S(=O)(=O)c2c(C)nn(C)c2C)c1 | . | . | 16µM* | ? | .
CN(C)CCCN(C(=O)c1ccco1)c1nc2ccc(F)cc2s1 | -8 | -6% | ? | -19% | -10%
C/C=N/NC(=O)c1cc(Br)ccc1O | 8 | -9% | -17% | -5% | -4%
COc1ccc(Oc2cnn(-c3ccccc3)c(=O)c2Br)cc1 | -63* | 0% | ? | ? | 2%
Cc1ccc(S(=O)(=O)N2CCN(C(=O)[C@H](Cc3ccccc3)NC(=O)c3ccco3)CC2)cc1 | 11 | 3% | ? | ? | -1%
COc1ccc(NC(=O)c2cc(Br)c(Br)s2)cn1 | -53* | -12% | ? | 0% | -10%
CCCc1c(-c2cccc(Br)c2)ncn1Cc1cccc(-c2ccccc2)c1 | 20 | ? | 21µM* | 16µM* | ?
Cc1ccc2nc(NC(=O)C3CCN(c4ncnc5sc(C)c(C)c45)CC3)sc2c1 | 6 | -2% | ? | 13µM* | -5%
CC1CCCCN1S(=O)(=O)c1coc(C(N)=O)c1 (stereo not given) | 5 | 4% | 0% | -1% | 11%
COc1cc(C(=O)/C=C/c2cccnc2)ccc1O | -99* | ? | 18µM* | ? | ?
COc1ccc(/C(=C/Nc2cccc(Br)c2)C(C)=O)cc1OC | -84* | 1% | ? | -3% | -1%
O=C(/C=C/c1ccco1)NC(=S)Nc1ccccc1N1CCCC1 | 35 | -28% | 21µM* | ? | -20%
Cc1ccc(-c2onc(C)c2C)cc1S(=O)(=O)N1CCC(C)CC1 | . | . | ? | 21µM* | .
O=C(CCC1CCCCC1)NCCN1C2=NC[C@H](Cc3ccccc3)N2C[C@H]1Cc1ccc(O)cc1 | -24 | 2% | 18µM* | 21µM* | -8%
COc1ccccc1N1CCN(C(=O)c2ccc3[nH]c4c(c3c2)CC(C)CC4)CC1 (stereo not given) | -94* | ? | ? | 16µM* | ?
Cc1cccc(NS(=O)(=O)c2ccc3nc(-c4ccccc4)[nH]c3c2)c1C | -13 | ? | 16µM* | 16µM* | -23%
